Among the data in PubChem BioAssay (NCATS) are outcome and Potency values, retold here.

Molecules are shown by their SMILES. Records with an inconclusive call do not appear. The list shows a part of the results. Where a call stands in place of a potency, no number is given. Active and inactive are the calls of the source. Unless noted, the call rests on the fitted dose curve; in most records, active means well fitted curve in the direction sought with a large enough effect; inconclusive means small, poorly fitted or top-dose-only effect, or another doubt; inactive means no such curve, though single readings can be large; an effect the other way counts as inactive or inconclusive.

Experiment [1] deals with Mitogen-activated protein kinase 10 (Mus musculus) (UniProt Q61831). Description: JNK3 AlphaScreen Assay (AID 530; active means well fitted curve in either direction with a large enough effect, not every such curve was filed as active;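 further: kinase came from lysate of stimulated human HepG2 cells; signal reports phosphorylation of biotinylated GST-cJun 1-79 at Ser73 with 10 µM ATP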). The following applies: JNK3 lysate, c-Jun phosphorylation; series mostly up to 57.1 µM. The method in brief:
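Inhibitors reduce antibody binding to phosphorylated biotin-cJun, lowering AlphaScreen luminescence. Lysates from HepG2 cells pre-activated by IL-1beta plus TNF-alpha supplied JNK3; compounds were titrated.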
On the technique in general: Bead proximity is the source of the signal in Alpha formats.

Experiment [2] addresses Cytochrome P450 3A4 (Homo sapiens) (UniProt P08684). Description: qHTS Assay for Activators of Cytochrome P450 3A4 (AID 885). Further: nearly all actives have a fitted effect of over 65% in size. The conditions noted are these: recombinant CYP3A4, Luciferin-PPXE luminescence, 60 min; series mostly up to 57.1 µM. The method in brief: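 20nM CYP3A4 + 25uM Luciferin-PPXE (=KM), 200mM KPO4; cpd 10 min RT; NADPH regen, 60 min RT; stop w/ detection buffer, 20 min; luminescence. Normalized to 57 uM ketoconazole.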
A general note: qHTS replaces the single test concentration by a dilution series.

For experiment [3], the target named is Lethal(3)malignant brain tumor-like protein 1 (Homo sapiens) (UniProt Q9Y468). Description: qHTS Assay for the Inhibitors of L3MBTL1: Hit Validation (AID 540279). Further: potency means the concentration at half of the fitted maximal effect; nearly all actives have a fitted effect of over 70% in size. The conditions noted are these: L3MBTL1 methyl-lysine binding inhibition, biochemical qHTS. The method in brief: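 AlphaScreen competition format: 50 nM L3MBTL1 preincubated 30 min at room temperature with 75 nM biotinylated H3(1-15)K9me1 peptide, then compounds added for 30 min, then streptavidin donor and nickel chelate acceptor beads (10 ug/mL final) for 30 min dark.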
Chain of Lethal(3)malignant brain tumor-like protein 1 (Homo sapiens) (Q9Y468 whole entry, looked up): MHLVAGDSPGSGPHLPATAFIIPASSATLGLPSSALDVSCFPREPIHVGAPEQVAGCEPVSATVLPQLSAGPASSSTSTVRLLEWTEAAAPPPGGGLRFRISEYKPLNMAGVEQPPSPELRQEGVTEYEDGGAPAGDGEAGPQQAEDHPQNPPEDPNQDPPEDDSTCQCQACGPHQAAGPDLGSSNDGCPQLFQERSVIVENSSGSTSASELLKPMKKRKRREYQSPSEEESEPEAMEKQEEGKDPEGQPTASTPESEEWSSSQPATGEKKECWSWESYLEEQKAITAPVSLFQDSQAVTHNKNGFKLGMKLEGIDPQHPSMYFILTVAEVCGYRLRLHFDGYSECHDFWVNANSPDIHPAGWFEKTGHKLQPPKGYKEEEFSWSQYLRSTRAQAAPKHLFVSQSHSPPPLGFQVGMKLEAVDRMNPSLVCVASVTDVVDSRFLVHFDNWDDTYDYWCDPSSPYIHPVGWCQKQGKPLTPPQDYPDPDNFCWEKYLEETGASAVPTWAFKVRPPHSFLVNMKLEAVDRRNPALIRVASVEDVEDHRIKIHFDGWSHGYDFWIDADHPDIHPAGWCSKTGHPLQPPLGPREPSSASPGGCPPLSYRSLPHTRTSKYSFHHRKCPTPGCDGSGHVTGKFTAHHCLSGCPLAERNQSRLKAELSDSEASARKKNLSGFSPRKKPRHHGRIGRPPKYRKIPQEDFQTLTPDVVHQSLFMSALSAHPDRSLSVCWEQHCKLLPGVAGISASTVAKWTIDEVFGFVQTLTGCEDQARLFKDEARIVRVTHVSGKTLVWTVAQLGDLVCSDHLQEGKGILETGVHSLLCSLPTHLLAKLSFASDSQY

Experiment [4] can be described thus: qHTS Assay for the Inhibitors of L3MBTL1: Hit Validationin AlphaScreen Counterscreen (AID 602224). The conditions noted are these: signal inhibition; series mostly up to 57.1 µM. Summed up: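 Compounds incubated with biotinylated hexahistidine peptide for 15 min at room temperature; donor/acceptor AlphaScreen beads then added (10 ug/mL each, 1 nM b-His6 final) and luminescence read after 30 min in the dark.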

Experiment [5] deals with Luciferin 4-monooxygenase (Photinus pyralis) (UniProt P08659). Description: Biochemical firefly luciferase enzyme assay for NPC (AID 624030).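 Further: purified P. pyralis luciferase at 10 nM with luciferin and ATP substrate; nearly all actives have a fitted effect of over 70% in size.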 The conditions noted are these: purified P. pyralis luciferase, luminescence, 5 min; series mostly up to 58.6 µM. Summed up: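 Counter-screen for direct inhibition of the luciferase enzyme by approved-drug library compounds, run at 10 nM enzyme in 50 mM Tris acetate (final). Luminescence was read within 5 min of enzyme-buffer addition and normalized to PTC124 versus DMSO (0%).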
Chain of Luciferin 4-monooxygenase (Photinus pyralis) (P08659 whole entry, looked up): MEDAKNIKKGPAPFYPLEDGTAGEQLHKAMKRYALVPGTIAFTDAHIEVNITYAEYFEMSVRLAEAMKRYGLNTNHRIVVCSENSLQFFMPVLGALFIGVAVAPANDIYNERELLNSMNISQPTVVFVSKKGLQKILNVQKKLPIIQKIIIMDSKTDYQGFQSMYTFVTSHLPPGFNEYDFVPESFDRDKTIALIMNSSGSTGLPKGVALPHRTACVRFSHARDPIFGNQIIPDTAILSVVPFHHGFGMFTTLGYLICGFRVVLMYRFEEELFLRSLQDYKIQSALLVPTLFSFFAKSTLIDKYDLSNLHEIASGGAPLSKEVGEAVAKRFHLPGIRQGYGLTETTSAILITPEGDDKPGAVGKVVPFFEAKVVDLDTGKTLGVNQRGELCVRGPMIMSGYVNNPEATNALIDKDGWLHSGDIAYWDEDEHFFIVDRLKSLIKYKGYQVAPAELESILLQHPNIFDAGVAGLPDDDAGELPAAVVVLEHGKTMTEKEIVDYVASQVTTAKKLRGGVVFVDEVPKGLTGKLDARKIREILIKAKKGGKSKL

Experiment [6] concerns the target Bifunctional 3'-5' exonuclease/ATP-dependent helicase WRN (Homo sapiens) (UniProt Q14191). Briefly: qHTS for Inhibitors of WRN Helicase: Confirmatory Assay for Cherry-picked Compounds. (AID 720497). Further: potency means the concentration at half of the fitted maximal effect; nearly all actives have a fitted effect of over 65% in size. The following applies: WRN helicase DNA unwinding, fluorescence kinetic; series mostly up to 57.1 µM. Summed up: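 Confirmatory retest of cherry-picked hits in 1536-well format. Enzyme (20 nM final) sat with compound for 15 min at room temperature before forked duplex substrate (100 nM) and ATP (2 mM) were added, and unwinding was followed kinetically by red fluorescence.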

Experiment [7] has as its target RecQ-like DNA helicase BLM (Homo sapiens) (UniProt P54132). Briefly: qHTS for Inhibitors of WRN Helicase: BLM Helicase Counterscreen for WRN Inhibitors (AID 720503). Further: nearly all actives have a fitted effect of over 60% in size. The conditions noted are these: Recombinant BLM helicase DNA unwinding, red fluorescence; series mostly up to 57.1 µM. Summed up: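 BLM (1 nM) was preincubated with compounds for 15 min at room temperature in Tris-HCl pH 8.0, 50 mM NaCl, 2 mM MgCl2 buffer. Unwinding started with 100 nM DNA and 2 mM ATP (final); red fluorescence was read twice, 15 min apart.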

Experiment [8] deals with Flap endonuclease 1 (Homo sapiens) (UniProt P39748). Briefly: qHTS Assay for the Inhibitors of FEN1: Confirmatory Assay for Cherry-picked Compounds (AID 720498). Further: potency means the concentration at half of the fitted maximal effect; nearly all actives have a fitted effect of over 60% in size. The following applies: FEN1 flap cleavage, TAMRA/BHQ2 fluorogenic DNA substrate. Summed up: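 FEN1 at 10 nM was preincubated with compound for 15 min at room temperature, then 50 nM (final) double-flap DNA substrate was added. TAMRA fluorescence released from the BHQ-2-quenched flap was read at 0 and 15 min (ex 525/em 598 nm).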
Chain of Flap endonuclease 1 (Homo sapiens) (P39748 whole entry, looked up): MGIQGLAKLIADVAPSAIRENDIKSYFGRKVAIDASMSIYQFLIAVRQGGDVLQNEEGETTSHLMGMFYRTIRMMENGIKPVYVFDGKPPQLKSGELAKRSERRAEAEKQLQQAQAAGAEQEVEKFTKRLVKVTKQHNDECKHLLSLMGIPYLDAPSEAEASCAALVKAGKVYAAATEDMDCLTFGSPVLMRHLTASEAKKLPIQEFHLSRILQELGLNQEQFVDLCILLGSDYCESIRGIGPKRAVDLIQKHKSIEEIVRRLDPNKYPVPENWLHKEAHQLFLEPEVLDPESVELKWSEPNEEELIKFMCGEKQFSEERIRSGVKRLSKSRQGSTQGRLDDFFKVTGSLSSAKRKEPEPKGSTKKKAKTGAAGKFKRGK

The target of experiment [9] is DNA polymerase kappa (Homo sapiens) (UniProt Q9UBT6). Briefly: qHTS for Inhibitors of Polymerase Kappa: Confirmatory Assay for Cherry-picked Compounds (AID 720501). Further: potency means the concentration at half of the fitted maximal effect. The conditions noted are these: purified Pol-kappa, fluorescent strand-displacement substrate. Summed up: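 Human Pol-kappa, dispensed at 10 nM, was preincubated with compounds for 15 min at room temperature. Reactions were started with primer/template substrate (50 nM final) carrying a TAMRA reporter strand and BHQ-2-quenched template, and fluorescence (ex 525/em 598 nm) was read at 0 and 10 min.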
Chain of DNA polymerase kappa (Homo sapiens) (Q9UBT6 whole entry, looked up): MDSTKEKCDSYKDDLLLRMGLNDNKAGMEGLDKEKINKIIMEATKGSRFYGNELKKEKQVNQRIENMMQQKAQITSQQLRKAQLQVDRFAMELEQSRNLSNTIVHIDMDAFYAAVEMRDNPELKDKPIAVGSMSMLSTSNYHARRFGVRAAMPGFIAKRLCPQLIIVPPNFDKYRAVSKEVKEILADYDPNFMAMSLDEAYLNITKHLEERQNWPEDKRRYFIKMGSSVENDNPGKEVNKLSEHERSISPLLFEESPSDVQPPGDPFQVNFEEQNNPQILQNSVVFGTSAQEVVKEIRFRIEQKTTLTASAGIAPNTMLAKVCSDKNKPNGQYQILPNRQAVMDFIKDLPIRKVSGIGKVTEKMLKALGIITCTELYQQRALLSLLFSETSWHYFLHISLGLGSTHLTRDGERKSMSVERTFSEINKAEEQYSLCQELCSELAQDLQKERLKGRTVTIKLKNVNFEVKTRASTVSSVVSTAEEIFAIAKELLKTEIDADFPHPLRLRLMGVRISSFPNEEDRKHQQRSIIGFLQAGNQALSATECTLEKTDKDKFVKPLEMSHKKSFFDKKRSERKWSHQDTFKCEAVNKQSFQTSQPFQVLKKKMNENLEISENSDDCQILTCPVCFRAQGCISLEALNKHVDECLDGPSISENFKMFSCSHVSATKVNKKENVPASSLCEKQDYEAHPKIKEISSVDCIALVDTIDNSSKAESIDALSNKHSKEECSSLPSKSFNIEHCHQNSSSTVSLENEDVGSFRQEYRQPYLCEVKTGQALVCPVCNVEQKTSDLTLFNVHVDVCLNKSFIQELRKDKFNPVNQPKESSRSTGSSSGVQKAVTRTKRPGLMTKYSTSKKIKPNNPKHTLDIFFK

Chain of Cytochrome P450 3A4 (Homo sapiens) (P08684 whole entry, looked up): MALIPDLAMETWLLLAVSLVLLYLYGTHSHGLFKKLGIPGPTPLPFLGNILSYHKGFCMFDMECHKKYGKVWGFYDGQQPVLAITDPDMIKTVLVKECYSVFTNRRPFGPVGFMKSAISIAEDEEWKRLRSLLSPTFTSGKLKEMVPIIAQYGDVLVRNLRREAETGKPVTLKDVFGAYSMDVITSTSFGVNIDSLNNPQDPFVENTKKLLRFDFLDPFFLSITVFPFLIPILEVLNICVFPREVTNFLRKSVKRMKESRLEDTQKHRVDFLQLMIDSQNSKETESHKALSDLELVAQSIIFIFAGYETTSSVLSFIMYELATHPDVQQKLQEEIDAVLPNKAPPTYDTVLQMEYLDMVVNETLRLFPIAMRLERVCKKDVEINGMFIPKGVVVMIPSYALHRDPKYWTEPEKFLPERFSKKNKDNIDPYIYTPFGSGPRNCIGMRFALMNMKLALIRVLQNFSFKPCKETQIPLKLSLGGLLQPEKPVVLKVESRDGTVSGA
Chain of Bifunctional 3'-5' exonuclease/ATP-dependent helicase WRN (Homo sapiens) (Q14191 whole entry, looked up): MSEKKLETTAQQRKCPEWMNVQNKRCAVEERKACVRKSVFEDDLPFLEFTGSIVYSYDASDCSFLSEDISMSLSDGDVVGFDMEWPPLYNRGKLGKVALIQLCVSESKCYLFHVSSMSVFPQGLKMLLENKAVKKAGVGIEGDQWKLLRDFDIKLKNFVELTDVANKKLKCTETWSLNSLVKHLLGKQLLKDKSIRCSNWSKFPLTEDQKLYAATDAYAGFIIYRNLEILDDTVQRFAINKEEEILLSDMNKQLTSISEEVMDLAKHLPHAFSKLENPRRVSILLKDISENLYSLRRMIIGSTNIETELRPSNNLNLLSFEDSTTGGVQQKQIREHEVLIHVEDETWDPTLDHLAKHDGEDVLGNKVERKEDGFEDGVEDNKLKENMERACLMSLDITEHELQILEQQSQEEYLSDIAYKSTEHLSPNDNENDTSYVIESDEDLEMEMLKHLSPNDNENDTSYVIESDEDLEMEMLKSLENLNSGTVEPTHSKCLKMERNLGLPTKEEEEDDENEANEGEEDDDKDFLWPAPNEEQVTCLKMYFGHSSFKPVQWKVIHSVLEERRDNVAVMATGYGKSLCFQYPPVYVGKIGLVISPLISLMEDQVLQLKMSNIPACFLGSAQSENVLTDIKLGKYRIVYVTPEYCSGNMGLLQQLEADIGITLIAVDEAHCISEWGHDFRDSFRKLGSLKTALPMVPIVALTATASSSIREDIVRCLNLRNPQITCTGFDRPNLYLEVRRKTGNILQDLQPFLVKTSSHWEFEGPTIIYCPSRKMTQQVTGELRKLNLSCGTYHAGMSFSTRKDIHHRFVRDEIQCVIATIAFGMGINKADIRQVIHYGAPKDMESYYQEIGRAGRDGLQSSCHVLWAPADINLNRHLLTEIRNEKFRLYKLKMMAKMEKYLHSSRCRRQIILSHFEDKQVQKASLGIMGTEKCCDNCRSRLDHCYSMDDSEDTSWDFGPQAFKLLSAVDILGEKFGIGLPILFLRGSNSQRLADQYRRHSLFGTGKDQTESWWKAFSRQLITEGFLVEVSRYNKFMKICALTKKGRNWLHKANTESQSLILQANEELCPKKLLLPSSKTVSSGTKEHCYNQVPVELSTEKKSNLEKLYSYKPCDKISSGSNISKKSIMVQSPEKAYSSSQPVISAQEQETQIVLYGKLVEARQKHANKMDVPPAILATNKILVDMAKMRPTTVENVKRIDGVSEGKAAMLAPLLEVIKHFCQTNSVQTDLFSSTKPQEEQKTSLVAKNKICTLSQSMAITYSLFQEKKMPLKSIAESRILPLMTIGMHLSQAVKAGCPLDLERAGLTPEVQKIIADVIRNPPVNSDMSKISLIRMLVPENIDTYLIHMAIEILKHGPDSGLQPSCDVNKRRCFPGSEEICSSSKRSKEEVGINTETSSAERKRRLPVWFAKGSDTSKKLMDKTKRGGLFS

Take `CCCCNC(=O)C(c1ccc(OCC(=O)OC)c(C(=O)OC)c1)N(Cc1ccccn1)C(=O)CCCCCN1C(=O)NC(c2ccc(-c3ccccc3)cc2)C(C(=O)OCc2ccccc2)=C1C` (centres undefined): the compound was called inactive in experiment [1]. In experiment [2], the Potency entry is “inactive”.
Consider `CC(=O)N1[C@H](C)C=C[C@]1(Cc1ccccc1)C(=O)NCc1ccccn1`, for which the compound was called inactive in experiment [1]. For the same compound, the Potency result in experiment [2] is “inactive”.
Turning to `CC(=O)N1CC=CC1(CC(C)C)C(=O)NCC1CC1` (centres undefined), the result in experiment [1] was inactive. In experiment [2], the Potency entry is “inactive”.
Consider `CNC(=O)[C@@]1(C)C=C[C@@H](Cc2ccccc2)N1C(=O)OC`, for which, in experiment [1], the compound was classed as inactive. The Potency result in experiment [2] is “inactive”.
With `COCCNC(=O)C1(CC(C)C)C=CCN1C(=O)c1ccccc1` (centres undefined), the outcome in [1] was inactive. In addition, the Potency entry in experiment [2] is “inactive”.
In the case of `CCCCNC(=O)C(c1ccc(OCC(=O)OC)c(C(=O)OC)c1)N(CCOC)C(=O)CCCCCN1C(=O)NC(c2ccc(-c3ccccc3)cc2)C(C(=O)OCc2ccccc2)=C1C` (centres undefined), in experiment [1], the result was inactive. In experiment [2], the Potency result is “inactive”.
Consider `COC(=O)N1[C@H](C)C=C[C@]1(Cc1ccccc1)C(=O)NCc1ccc(C)o1`, for which, in experiment [1], the compound was classed as inactive. In addition, the Potency entry in experiment [2] was “inactive”.
Regarding `CCCCCCN(C(=O)CCCCCN1C(=O)NC(c2ccc(-c3ccccc3)cc2)C(C(=O)OCc2ccccc2)=C1C)C(C(=O)NCCCC)c1ccccn1` (centres undefined), in experiment [1], the compound was classed as inactive. For the same compound, the Potency result in experiment [2] was “inactive”.
Consider `COC(=O)c1ccc(C(NC(=O)OCc2ccccc2)/C(=C/[C@@H](C)C(=O)NCc2ccc(-c3ccccc3)cc2)c2cccnc2)cc1` (some centres undefined), for which the compound was classed as inactive in [1]. The Potency entry in [2] is “inactive”.
Regarding `COC(=O)CNC(=O)C1(C)C=CC2(CCCCC2)N1C(=O)OC` (centres undefined), the outcome in experiment [1] was inactive. Also, the Potency result in [2] was “inactive”.
As for `COC(=O)c1ccc(C(NC(=O)OCc2ccccc2)/C(C)=C/[C@@H](C)C(=O)Nc2ccc(OC)cc2)cc1` (some centres undefined), the compound was classed as inactive in experiment [1]. The Potency result in [2] is “inactive”.
`CC(C)NC(=O)[C@@H]1C[C@H]1[C@@H](NC(=O)OCc1ccccc1)c1ccccc1`: the call in [1] was inactive. For the same compound, in experiment [2], the Potency result is “inactive”.
Regarding `COc1ccc(CNC(=O)C(C)Cc2ccccc2)cc1O` (centres undefined), the call in [1] was inactive. The Potency entry in [2] is “inactive”.
On to `COC(=O)[C@@]1(C)C[C@@H]1[C@@H](NC(=O)[C@@]1(C)C[C@@H]1[C@@H](NC(=O)[C@@]1(C)C[C@@H]1[C@@H](NC(=O)[C@@]1(C)C[C@@H]1[C@@H](NC(=O)OCc1ccccc1)c1ccccc1)c1ccccc1)c1ccccc1)c1ccccc1`, for which, in experiment [1], the call was inactive. In addition, the Potency entry in experiment [2] was “inactive”.
In the case of `CC(=O)N1CC=CC1(C)C(=O)NCC1CC1` (centres undefined), the compound was called inactive in experiment [1]. For the same compound, the Potency result in experiment [2] is “inactive”.
Regarding `CNC(=O)[C@H](C)/C=C/C(NC(=O)OCc1ccccc1)c1ccc(C(=O)OC)cc1` (some centres undefined), the compound was called inactive in experiment [1]. Moreover, the Potency result in experiment [2] was “inactive”.
With `Cc1cc(CNC(=O)C(C)Cc2ccccc2)nn1C` (centres undefined), in [1], the outcome was inactive. The Potency entry in [2] was “inactive”.
As to `CCCCCCN(C(=O)CCCCCN1C(=O)NC(c2ccc(-c3ccccc3)cc2)C(C(=O)OCc2ccccc2)=C1C)C(C(=O)NCCCC)c1ccc(OCC(=O)O)c(C(=O)O)c1` (centres undefined), the compound was called inactive in experiment [1]. Also, the Potency result in experiment [2] was “inactive”.
With `COC(=O)c1ccc(C(NC(=O)OCc2ccccc2)/C(C)=C/[C@@H](C)C(=O)NCCN2CCOCC2)cc1` (some centres undefined), the result in [1] was inactive. Also, the Potency entry in experiment [2] was “inactive”.
With `CC(=O)N1[C@H](C)C=C[C@]1(Cc1ccccc1)C(=O)NCCc1c[nH]c2ccccc12`, the call in experiment [1] was inactive. In addition, in experiment [2], the Potency result was “inactive”.
Regarding `COc1cccc2c(C)c(C(=O)O)[nH]c12`, the Potency in [3] is 5.97 µM (active). Further, the compound was classed as inactive in experiment [4].
Consider `CC(=O)N1CC=CC1(CC(C)C)C(=O)NCc1ccccn1` (centres undefined), for which the compound was called inactive in experiment [1]. Further, in [2], the Potency entry is “inactive”.
On to `COc1ccccc1-c1oc2ccccc2c(=O)c1O`, for which the Potency result in experiment [2] was “inactive”.
Still for that read-out and setting: the value for `COc1ccc2c(c1OC)C(Cc1ccccc1)N1CCc3cc4c(cc3C1C2)OCO4` (centres undefined) was “inactive”.
With `Cn1c2ccccc2c(=O)c2c(=O)n(Cc3ccco3)c(COc3ccccc3)nc21`, the call in experiment [4] was inactive.
Consider `O=C(COC(=O)c1ccc(F)cc1F)Nc1ncccn1`, for which the compound was called inactive in [4].
With `CC12CCC3c4ccc(O)cc4CCC3C1CCC2=O` (centres undefined), the Potency result in experiment [5] is “inactive”.
Regarding `CSc1nnc(SCc2nc3sc(C(=O)O)c(C)c3c(=O)[nH]2)s1`, in experiment [6], the Potency was 13.6 µM (active). The Potency entry in experiment [7] is “inactive”.
For the compound `COc1ccc(Cc2nnc(NC(=O)Cc3cccs3)s2)cc1`, the Potency in experiment [8] was 84.9 µM (active).
For `COCCNC(=O)Nc1ccc2nc(-c3ccco3)c(-c3ccco3)nc2c1`, the values for the Potency in [8] and in [9] were 19 µM (active) and 3.77 µM (active), respectively.
